Reference: PubChem BioAssay (NCATS)
Results filed as inconclusive are left out. Active and inactive are the calls of the source. Calls follow the shape of the dose curve; as a rule, active = well fitted cell-killing curve with a large enough effect; inconclusive = small, poorly fitted or top-dose-only effect; inactive = flat fitted curve, though single readings scatter. Bridge positions count the residues as written; N and C are the ends. Square brackets hold non-standard residues; d marks the D form. Side chains are listed from the residue outwards. Peptide text beside a SMILES is read from it. * marks the point of attachment. Phg(4-OMe) = COc1ccc([C@H](N)C(=O)O)cc1; d(aIle) = CC[C@H](C)[C@@H](N)C(=O)O; d(aThr) = C[C@@H](O)[C@@H](N)C(=O)O; NMeF = CN[C@@H](Cc1ccccc1)C(=O)O; Isobutyryl = CC(C)C(=O)*
% is scaled to controls: 0 for no effect and ±100 for the full control effect; potency is read from the fitted curve at half-maximal effect.

Test: OV-SAHO Cancer Cell Toxicity qHTS against the NCATS CANVASS Library (AID 1347348); also: nearly all actives have a fitted effect of over 55% in size
Settings: OV-SAHO viability, CellTiter-Glo luminescence, 72 h; series mostly up to 38.3 µM; activity change, negative = cytotoxicity: at the top concentration
How it was run: (§1)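 Viability was assessed by adding CellTiter-Glo reagent to treated cultures and reading luminescence after 15min at room temperature. Treatment lasted 72 h at 37 degrees C/5% CO2, using an 11-point series on 1000 cells/well.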
With `O[C@H]1c2ccccc2-c2c3c(cc4c2[C@@H]1NCC4)OCO3` the “activity change, negative = cytotoxicity” value was -13.9% (inactive).
With `CC(C)=CC[C@H]1C[C@@]2(CC=C(C)C)C(=O)[C@](CC=C(C)C)(C(=O)C(C(=O)c3ccccc3)=C2O)C1(C)C` the Potency was 14.9 µM (active).
In the case of `C=C1CC[C@@H](Br)C(C)(C)[C@]12CC=C(C)C(=O)C2`, the “activity change, negative = cytotoxicity” value is reported as -5.18% (inactive).
With `COc1cc2c(cc1OC)[C@@H](c1ccc3c(c1)OCO3)C(C)C(C)C2=O` (stereo partly specified) the “activity change, negative = cytotoxicity” value was -20.5% (inactive).
In the case of `C/C(=C\[C@H](C)C(=O)/C=C/CC1CC(=O)NC(=O)C1)[C@@H]1OC(=O)/C=C/CC/C=C/C[C@@H](O)[C@@H]1C`, the Potency is reported as 2.11 µM (active).
In the case of `Oc1ccc(C2Oc3cc(O)c4c(c3[C@@H]2c2cc(O)cc(O)c2)[C@H]2C(c3ccc(O)cc3)c3c(O)cc5c(c3[C@H]2C4c2ccc(O)cc2)[C@H](c2cc(O)cc(O)c2)C(c2ccc(O)cc2)O5)cc1` (stereo partly specified), the Potency is reported as 16.7 µM (active).
In the case of `COc1cc(O)c(C(=O)[C@@H]2[C@H](CC=C(C)C)C(C)=CC[C@H]2c2ccccc2)c(O)c1`, the Potency is reported as 23.6 µM (active).
For `COc1cc(/C=C/C(=O)OC[C@@H](Cc2ccc(O)c(OC)c2)[C@@H](COC(=O)/C=C/c2ccc(O)c(OC)c2)Cc2ccc(O)c(OC)c2)ccc1O`, the Potency was 23.6 µM (active).
In the case of `C=CC(CCCCC)C1C(=O)NC(=O)C1C(=O)C1C2C(C)CC(C(=O)O)CC2CC1(O)C(=O)/C=C/C` (stereo unspecified), the “activity change, negative = cytotoxicity” value is reported as 0.481% (inactive).
With `C[C@]12CCC[C@](C)(C(=O)O)[C@@H]1CC[C@@]1(C)c3cocc3CC[C@H]21` the “activity change, negative = cytotoxicity” value was -14.4% (inactive).
In the case of `COc1c(O)cc2c(c1O)C(=O)c1c(coc1C)C2=O`, the “activity change, negative = cytotoxicity” value is reported as -9.21% (inactive).
For `COc1cc2c(c(O)c1O)C(=O)c1c(coc1C)C2=O`, the Potency was 4.2 µM (active).
For `CO[C@H]1[C@@H](OC(=O)/C(C)=C\[C@@H]2O[C@@H]2[C@H]2O[C@H]2C)[C@H](O)[C@H](OCC23C[C@@H]4[C@H](C)CC[C@H]4C4(C=O)CC2C=C(C(C)C)C34C(=O)O)O[C@@H]1C` (stereo partly specified), the “activity change, negative = cytotoxicity” value was -8.44% (inactive).
With `CC[C@H]1[C@H](C)[C@H](c2cc(OC)c(OC)cc2OC)[C@@H](C)[C@H](c2cc(OC)c(OC)cc2OC)[C@@]12C=C(OC)C(=O)C=C2OC` the Potency was 21.1 µM (active).

Test: Panc-1005 Cancer Cell Toxicity qHTS against the NCATS CANVASS Library (AID 1347349); also: nearly all actives have a fitted effect of over 60% in size
Settings: Panc-1005 viability, CellTiter-Glo luminescence, 72 h; series mostly up to 38.3 µM; activity change, negative = cytotoxicity: at the top concentration
How it was run: as §1
In the case of `O=C1CC2OCC=C3CN4C5CC3C2[C@@H]2N1c1ccccc1[C@]52C[C@@H]4C1=C[C@H]2C3CC4N(CC[C@@]45c4ccccc4N(C1=O)[C@@H]25)C/C3=C/CO` (stereo partly specified), the Potency is reported as 16.8 µM (active).
With `CCC(=O)CCCCC[C@@H]1NC(=O)[C@H]2CCCCN2C(=O)[C@H](C(C)C)NC(=O)[C@H](Cc2cn(OC)c3ccccc23)NC1=O` the Potency was 4.21 µM (active).
For `C/C(=C\[C@H](C)C(=O)CCCC1CC(=O)NC(=O)C1)[C@@H]1OC(=O)/C=C/CC/C=C/[C@H](O)[C@@H](O)[C@@H]1C`, the Potency was 0.668 µM (active).
For `C/C=C(/C)c1c(Cl)c(O)c(C)c2c1Oc1c(Cl)c(O)c(Cl)c(C)c1C(=O)O2`, the “activity change, negative = cytotoxicity” value was -25.3% (inactive).
In the case of `COc1ccc([C@@H]2CC(=O)c3c(cc(O)c(C/C=C(\C)CCC=C(C)C)c3O)O2)cc1`, the activity change, negative = cytotoxicity is reported as -16.1% [at 7.64 µM] (inactive).
In the case of `CC[C@H](C)[C@H]1NC(=O)[C@@H](NC(=O)C(C)C)[C@@H](C)OC(=O)[C@H](COC(=O)CNC(C)=O)NC(=O)[C@@H]([C@@H](C)O)NC(=O)[C@H](Cc2ccccc2)N(C)C(=O)[C@H](c2ccc(OC)cc2)NC1=O` (Isobutyryl-T[d(aIle)][Phg(4-OMe)][NMeF][d(aThr)]S([Gly-Ac]); ester 1-C), the “activity change, negative = cytotoxicity” value is reported as 0.0766% (inactive).
For `C/C1=C/[C@@H](C)[C@H](O)[C@@H](O)/C=C/CC/C=C/C(=O)O[C@@H]1[C@H](C)C(=O)CCCC1CC(=O)NC(=O)C1`, the “activity change, negative = cytotoxicity” value was -22.2% (inactive).
With `CC(=O)Oc1cc2c(c(OC(C)=O)c1C1CCc3cc(Cl)c(Cl)n31)C(=O)n1c-2cc(Cl)c1Cl` (stereo unspecified) the Potency was 6.68 µM (active).
In the case of `COc1ccc2[nH]c3c(c2c1)CCN1C[C@H]2C[C@@H](OC(=O)c4cc(OC)c(OC)c(OC)c4)[C@H](OC)[C@@H](OC)[C@H]2C[C@H]31`, the Potency is reported as 13.3 µM (active).
For `CC(C)=CC[C@H]1C[C@@]2(CC=C(C)C)C(=O)[C@](CC=C(C)C)(C(=O)C(C(=O)c3ccccc3)=C2O)C1(C)C`, the Potency was 13.3 µM (active).
In the case of `C=C[C@](Cl)(CBr)CCC=C(C)C`, the “activity change, negative = cytotoxicity” value is reported as -10.1% (inactive).
For `C=C1CC[C@@H](Br)C(C)(C)[C@]12CC=C(C)C(=O)C2`, the “activity change, negative = cytotoxicity” value was 3.62% (inactive).
In the case of `C[C@H]1C=C[C@H]2CCCC[C@@H]2[C@H]1C(=O)[C@H]1CC2=C(C(=O)O)CCN2C1=O`, the “activity change, negative = cytotoxicity” value is reported as 2.37% (inactive).
In the case of `C/C=C1/CN2C3CC1C1C=CC(=O)N4c5ccccc5[C@@]3(C[C@@H]2C2=C[C@H]3C5CC6N(CC[C@@]67c6ccccc6N(C2=O)[C@@H]37)C/C5=C/C)[C@H]14` (stereo partly specified), the Potency is reported as 7.49 µM (active).
In the case of `COc1cc(O)c(C(=O)[C@@H]2[C@H](CC=C(C)C)C(C)=CC[C@H]2c2ccccc2)c(O)c1`, the Potency is reported as 9.43 µM (active).
For `C=C(C)CC[C@H](Cc1c(O)cc(O)c2c1O[C@H](c1ccc(O)cc1)CC2=O)C(=C)C`, the “activity change, negative = cytotoxicity” value was -29.8% (inactive).
For `COc1cc(/C=C/C(=O)OC[C@@H](Cc2ccc(O)c(OC)c2)[C@@H](COC(=O)/C=C/c2ccc(O)c(OC)c2)Cc2ccc(O)c(OC)c2)ccc1O`, the Potency was 9.43 µM (active).
With `C=CC(CCCCC)C1C(=O)NC(=O)C1C(=O)C1C2C(C)CC(C(=O)O)CC2CC1(O)C(=O)/C=C/C` (stereo unspecified) the “activity change, negative = cytotoxicity” value was -22% (inactive).
For `COc1c(O)cc2c(c1O)C(=O)c1c(coc1C)C2=O`, the “activity change, negative = cytotoxicity” value was 3.88% (inactive).
With `CC(C)C[C@@H]1c2c(O)c(C=O)c(O)c(C=O)c2O[C@]2(C)C=C[C@@H](C(C)C)C[C@H]12` the “activity change, negative = cytotoxicity” value was -15.4% (inactive).
In the case of `COc1cc2c(c(O)c1O)C(=O)c1c(coc1C)C2=O`, the Potency is reported as 9.43 µM (active).
In the case of `CO[C@H]1[C@@H](OC(=O)/C(C)=C\[C@@H]2O[C@@H]2[C@H]2O[C@H]2C)[C@H](O)[C@H](OCC23C[C@@H]4[C@H](C)CC[C@H]4C4(C=O)CC2C=C(C(C)C)C34C(=O)O)O[C@@H]1C` (stereo partly specified), the “activity change, negative = cytotoxicity” value is reported as 6.03% (inactive).
